Laboratory results published in PubChem BioAssay AID1259240 (Keith Lab, Institute of Cancer Science, University of …, 2017).
Activity calls are given as the source filed them. Rule as the data show it: active = fold change mostly below about -2 (no sharp cut-off); inactive = mostly above about -1.8.

Test: TERT promoter activity modulators, primary screen, cell-based, luciferase reporter, human (AID 1259240)
Conditions: A2780 TERT promoter luciferase reporter, 16 h; at 20 µM, fold versus average of vehicle-only wells

Fold change, inactive:
COC(=O)CN1C(=O)C(O)(CC(=O)c2ccc(Br)cc2)c2ccccc21 (stereo not drawn) -1.49
Cc1ccc(-c2cc(C(F)F)n3ncc(C(=O)NCc4cccnc4)c3n2)cc1 -1.5
Cc1csc(NC(=O)C2CCCN2S(=O)(=O)c2cccc3cccnc23)n1 (stereo not drawn) -1.27
CCOc1ccc(/C=c2\sc3nc(=O)c(Cc4ccc(Cl)cc4)nn3c2=O)cc1OC 1.07
O=C(CCC(=O)NC1CCCC1)NNc1nc2ccccc2c2nc(-c3ccccc3)nn12 -1.47
CCC1(C)Cc2ccccc2-c2nc(NCCO)n(-c3ccccc3)c(=O)c21 (stereo not drawn) -1.48
CC1CCN(S(=O)(=O)c2ccc3c(c2)N(CC(=O)N2CCOCC2)C(=O)CO3)CC1 1.44

outcome, inactive:
CC1=C(C(=O)Nc2ccccc2)C(c2ccccn2)n2nc(CCCO)nc2N1 (stereo not drawn)
